Experimental data as given in PubChem BioAssay (NCATS).
“And” between values parts separate entries of the source, which are not always exact repeats. Equal values may be shown once. Results filed as inconclusive are left out. Where a call stands in place of a potency, no number is given. More than one record can exist for a structure, and the calls need not agree. The source made the active and inactive calls. Calls follow the shape of the dose curve; as a rule, active = well fitted curve in the direction sought with a large enough effect; inconclusive = small, poorly fitted or top-dose-only effect, or another doubt; inactive = no such curve, though single readings can be large; an effect the other way counts as inactive or inconclusive.

target: Arylsulfatase A (Homo sapiens) (UniProt P15289); experiment: qHTS screen for enhancers of Arylsulfatase A (ASA1): LOPAC Validation Assay (AID 720538); conditions: ASA enzyme activity, LOPAC qHTS enhancer assay; series mostly up to 57.5 µM; also: potency is read from the fitted curve at half-maximal effect
Outline: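 MLD patient fibroblasts (SV40, ASA-I179S), 1536-well; adhere 6 hrs; cpd 48h, 37 degree C, 5% CO2; pNCS 0.5mM final in lysis buffer, 14h RT; stop 1N NaOH final; fluor. Ex525/Em598.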

Sequence of Arylsulfatase A (Homo sapiens) (P15289 whole entry, looked up): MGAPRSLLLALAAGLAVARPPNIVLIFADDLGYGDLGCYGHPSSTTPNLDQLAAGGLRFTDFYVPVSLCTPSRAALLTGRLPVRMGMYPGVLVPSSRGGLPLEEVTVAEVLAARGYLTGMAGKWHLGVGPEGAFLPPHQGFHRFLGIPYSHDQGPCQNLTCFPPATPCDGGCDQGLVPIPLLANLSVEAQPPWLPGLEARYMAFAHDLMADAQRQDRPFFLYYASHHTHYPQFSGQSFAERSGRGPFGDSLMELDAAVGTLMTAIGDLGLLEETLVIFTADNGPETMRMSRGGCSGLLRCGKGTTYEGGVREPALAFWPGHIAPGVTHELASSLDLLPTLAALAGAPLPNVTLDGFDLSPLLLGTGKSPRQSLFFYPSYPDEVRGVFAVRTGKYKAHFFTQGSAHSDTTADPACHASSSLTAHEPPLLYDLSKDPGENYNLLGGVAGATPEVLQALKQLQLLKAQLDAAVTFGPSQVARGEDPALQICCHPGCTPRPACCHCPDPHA

| Structure (SMILES) | Potency |
| --- | --- |
| OCCN1CCN(CCCN2c3ccccc3Sc3ccc(Cl)cc32)CC1 | inactive |
| CSc1ccc2c(c1)C(N1CCN(C)CC1)Cc1ccccc1S2 (stereo not drawn) | inactive |
| C=Cc1c(C)c2cc3[nH]c(cc4nc(cc5nc(cc1[nH]2)C(C)=C5CCC(=O)O)C(CCC(=O)O)=C4C)c(C)c3C=C | inactive |
| CC(C)NC[C@H](O)c1ccc(O)c(O)c1 | inactive |
| CC(C)C(=O)c1c(C(C)C)nn2ccccc12 | inactive |
| CC(C(O)c1ccc(O)cc1)N1CCC(Cc2ccccc2)CC1 (stereo not drawn) | inactive |
| CC1=C(CC(=O)O)c2cc(F)ccc2/C1=C\c1ccc(S(C)(=O)=O)cc1 | inactive |
| CC(C)(C)[C@]1(O)CCN2C[C@H]3c4ccccc4CCc4cccc(c43)[C@@H]2C1 | inactive |
| CC(C)(C)c1onc(OCP(=O)(O)O)c1CC(N)C(=O)O (stereo not drawn) | inactive and 4.26 µM (active) |
| OCc1cc(C(O)CNCCCCCCOCCCCc2ccccc2)ccc1O (stereo not drawn) | inactive |
| CC(C)(C(=O)O)c1ccc(C(O)CCCN2CCC(C(O)(c3ccccc3)c3ccccc3)CC2)cc1 (stereo not drawn) | inactive |
| CCN(CC)CCCC(C)Nc1c2ccc(Cl)cc2nc2ccc(OC)cc12 (stereo not drawn) | inactive |
| CCCn1cnc2c1c(=O)n(CCCCC(C)=O)c(=O)n2C | inactive |
| CCCCCCCCCCCCCCCC(=O)NCCO | inactive |
| CC(=O)OCC(=O)[C@@]1(O)CC[C@H]2[C@@H]3CCC4=CC(=O)CC[C@]4(C)[C@H]3C(=O)C[C@@]21C | inactive |
| CN(C)CCCN1c2ccccc2CCc2ccccc21 | inactive |
| NC(N)=NCCC[C@H](N)C(=O)O | inactive |
| CC[C@H]1CN2CCc3cc(OC)c(OC)cc3[C@@H]2C[C@@H]1C[C@H]1NCCc2cc(OC)c(OC)cc21 | inactive |
| CC1=C(CC(=O)O)c2cc(F)ccc2/C1=C\c1ccc(S(C)=O)cc1 (stereo not drawn) | inactive |
| Cc1cc(N)c2ccccc2[n+]1CCCCCCCCCC[n+]1c(C)cc(N)c2ccccc21 | inactive |
| CN1CCN(C2Cc3ccccc3Sc3ccc(Cl)cc32)CC1 (stereo not drawn) | inactive |
| CC(CN(C)C)CN1c2ccccc2CCc2ccccc21 (stereo not drawn) | inactive |
| Nc1cc(=O)[nH]c(N)n1 | inactive |
| C[C@](N)(Cc1ccc(O)cc1)C(=O)O | inactive |
| N=c1c[n+](N2CCOCC2)[n-]o1 | inactive |
| CCN(CC)CCNC(=O)c1cc(Cl)c(N)cc1OC | inactive |
| CNCCCC1c2ccccc2C=Cc2ccccc21 | inactive |

system: not listed separately; experiment: qHTS for compounds that reverse cellular toxicity of Amyloid beta (A-beta) peptide in yeast: LOPAC Validation Assay (AID 720559); conditions: yeast expressing A-beta; series mostly up to 46.1 µM
Outline: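 Medium dispensed, compounds pinned, A-beta yeast suspension added; plates held at 30 C for 48 hr; absorbance measured at 600 nm to gauge growth; values scaled between DMSO and FeCl3/clioquinol (equimolar) controls.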

| Structure (SMILES) | outcome |
| --- | --- |
| OCCN1CCN(CCCN2c3ccccc3Sc3ccc(Cl)cc32)CC1 | inactive |
| CSc1ccc2c(c1)C(N1CCN(C)CC1)Cc1ccccc1S2 (stereo not drawn) | inactive |
| C=Cc1c(C)c2cc3[nH]c(cc4nc(cc5nc(cc1[nH]2)C(C)=C5CCC(=O)O)C(CCC(=O)O)=C4C)c(C)c3C=C | inactive |
| CC(C)NC[C@H](O)c1ccc(O)c(O)c1 | inactive |
| CC(C)C(=O)c1c(C(C)C)nn2ccccc12 | inactive |
| CC(C(O)c1ccc(O)cc1)N1CCC(Cc2ccccc2)CC1 (stereo not drawn) | inactive |
| CC1=C(CC(=O)O)c2cc(F)ccc2/C1=C\c1ccc(S(C)(=O)=O)cc1 | inactive |
| CNCC(O)c1ccc(O)c(O)c1 (stereo not drawn) | inactive |
| CC(C)(C)[C@]1(O)CCN2C[C@H]3c4ccccc4CCc4cccc(c43)[C@@H]2C1 | inactive |
| CC(C)(C)c1onc(OCP(=O)(O)O)c1CC(N)C(=O)O (stereo not drawn) | inactive |
| OCc1cc(C(O)CNCCCCCCOCCCCc2ccccc2)ccc1O (stereo not drawn) | inactive |
| CC(C)(C(=O)O)c1ccc(C(O)CCCN2CCC(C(O)(c3ccccc3)c3ccccc3)CC2)cc1 (stereo not drawn) | inactive |
| CCN(CC)CCOC(=O)C1(C2CCCCC2)CCCCC1 | inactive |
| CCN(CC)CCCC(C)Nc1c2ccc(Cl)cc2nc2ccc(OC)cc12 (stereo not drawn) | inactive |
| CCCn1cnc2c1c(=O)n(CCCCC(C)=O)c(=O)n2C | inactive |
| CCCCCCCCCCCCCCCC(=O)NCCO | inactive |
| COCCOC(=O)C1=C(C)NC(C)=C(C(=O)OC/C=C/c2ccccc2)C1c1cccc([N+](=O)[O-])c1 (stereo not drawn) | inactive |
| CC(=O)OCC(=O)[C@@]1(O)CC[C@H]2[C@@H]3CCC4=CC(=O)CC[C@]4(C)[C@H]3C(=O)C[C@@]21C | inactive |

| Structure (SMILES) | outcome |
| --- | --- |
| CN(C)CCCN1c2ccccc2CCc2ccccc21 | inactive |
| NC(N)=NCCC[C@H](N)C(=O)O | inactive |
| CC[C@H]1CN2CCc3cc(OC)c(OC)cc3[C@@H]2C[C@@H]1C[C@H]1NCCc2cc(OC)c(OC)cc21 | inactive |
| C#CCN(C)Cc1ccccc1 | inactive |
| NC1CCN(c2cccc(Cl)n2)CC1 | inactive |
| CC1=C(CC(=O)O)c2cc(F)ccc2/C1=C\c1ccc(S(C)=O)cc1 (stereo not drawn) | inactive |
| Cc1cc(N)c2ccccc2[n+]1CCCCCCCCCC[n+]1c(C)cc(N)c2ccccc21 | inactive |
| CN1CCN(C2Cc3ccccc3Sc3ccc(Cl)cc32)CC1 (stereo not drawn) | inactive |
| CC(CN(C)C)CN1c2ccccc2CCc2ccccc21 (stereo not drawn) | inactive |
| Nc1cc(=O)[nH]c(N)n1 | inactive |
| CNCCC(Oc1ccc(C(F)(F)F)cc1)c1ccccc1 (stereo not drawn) | inactive |
| Nc1ncnc2c1ncn2[C@@H]1O[C@H](CO)[C@@H](O)[C@H]1O | inactive |
| N=c1c[n+](N2CCOCC2)[n-]o1 | inactive |
| CSc1ccc2c(c1)N(CCC1CCCCN1C)c1ccccc1S2 (stereo not drawn) | inactive |
| CCN(CC)CCNC(=O)c1cc(Cl)c(N)cc1OC | inactive |
| O=C1N=C(O)CN1/N=C/c1ccc(-c2ccc([N+](=O)[O-])cc2)o1 | inactive |
| CN(C)CC[C@@H](c1ccc(Cl)cc1)c1ccccn1 | inactive |
| CNCCCC1c2ccccc2C=Cc2ccccc21 | inactive |
